# Results published in ChEMBL document CHEMBL3988442, “University of Dundee, Small-Polar-MMV Screening Library” (2021).
# Among all 48,000 compounds or so, about 13,000 (27%) showed an effect of 50% or more. This is one part of the list.
# System: Wolbachia pipientis
# Assay: Anti-Wolbachia Cell-Based Screen
# Format: functional
# Parameters: scale not given: in the data most compounds retested in dose-response had high values
# Details: 5 µM
row,SMILES,Percent Effect
1,COc1ccc(F)cc1C(=O)N1CCn2c(nnc2C(F)(F)F)C1,-12.82%
2,CS(=O)(=O)NCC1CCCN(C(=O)c2ccc3c(c2)CCC3)C1 (configuration not stated),-4.65%
3,CCOCC(=O)N(C)Cc1nc(C(F)(F)F)cs1,102.1%
4,CCOc1ccccc1CCN1Cc2ncccc2C1=O,5.291%
5,Cc1ccc(C(C(=O)NCCN2CCC(CO)CC2)N(C)C)cc1 (configuration not stated),0.4619%
6,O=C(c1nc(Cc2c[nH]c3ccccc23)no1)N1CCCC1,91.24%
7,Cc1ccc2nc(C)cc(C(=O)NCc3csc(N(C)C)n3)c2c1,-3.48%
8,Cc1ncsc1C(=O)NC1CCN(CC(=O)N(C)C(C)(C)C#N)CC1,-1.04%
9,O=C(c1ccc[nH]1)N1CCCn2c(nnc2Cn2cccn2)C1,88.61%
10,Cc1ncc(C(=O)NC2CCN(CCOc3ccc(Br)cc3)CC2)s1,-10.45%
11,Cc1nc(NCc2nncn2C2CC2)c2c(CC(C)C)csc2n1,109.7%
12,O=S1(=O)C[C@@H]2[C@H](C1)N(Cc1ncc[nH]1)CCN2CC1CC1,-14.64%
13,CCC(O)CN1CCN(C(=O)c2csc(COC)n2)CC1 (configuration not stated),-26.29%
14,CCS(=O)(=O)N1CCCn2cnc(COc3cccnc3)c2C1.O=C(O)C(F)(F)F,90.76%
15,Cn1cccc1C(=O)N1CCN(Cc2cccnc2)c2ncccc2C1.O=C(O)C(F)(F)F.O=C(O)C(F)(F)F,51.12%
16,O=C(CN1CCOC(Cn2cncn2)C1)NC(C1CC1)C1CC1 (configuration not stated),-5.3%
17,Cc1ccc(CNC(c2ccccc2)c2nccn2C)cc1C (configuration not stated),-2.774%
18,O=C(N[C@@H]1CCNC[C@H]1O)c1ccc(F)c(F)c1,7.783%
19,CN(C)C(=O)COCc1nnc2n1CCN(Cc1ccoc1)C2.O=C(O)C(F)(F)F,-2.89%
20,CCOCCNC(=O)c1cnc(Sc2nccn2C)c(Cl)c1,13.89%
21,CCOCC1CN(C(=O)N(C)C)Cc2nn(C)cc21 (configuration not stated),-8.201%
22,Cc1nc(CN(C)c2nccc(C(F)(F)F)n2)cs1,-8.606%
23,CC(c1nc(C2CC2)no1)N1CCN(Cc2cccc(F)c2F)CC1 (configuration not stated),13.59%

row,SMILES,Percent Effect
1,COc1ccc(S(=O)(=O)N2C[C@H](OC)[C@]3(CCCO3)C2)cc1,124.9%
2,Cc1nccn1C1CCCN(C(=O)COCC(F)(F)F)C1 (configuration not stated),9.036%
3,CSc1ccc(NCc2csc(C)n2)cc1F,74.08%
4,NCCO[C@H]1C[C@@H](O)C12CCN(Cc1c(F)cccc1F)CC2,-12.61%
5,Cc1ccccc1CN1CCN(C(=O)CCn2ccccc2=O)CC1,-43.85%
6,CC(Cn1cccn1)NCc1nc(-c2cccc(Cl)c2)no1 (configuration not stated),-1.118%
7,CCOCCCNC(=O)CCCC(=O)n1nc(C)c2ccccc21,114.3%
8,CNC(=O)CN1CC[C@H]2CN(C(=O)c3cccc(C)c3)C[C@H]2C1.O=C(O)C(F)(F)F,104.9%
9,Cc1cnc(N2CCN(C)CC2)nc1-c1ccnn1C,-36.32%
10,Cc1cn2c(n1)CCC(NC(=O)c1cc(C(C)C)no1)C2 (configuration not stated),2.478%
11,N#CCCNC(=O)CSc1cc(F)ccc1F,8.044%
12,Cn1ccnc1CN1CCC(CNS(=O)(=O)c2cccnc2)C1 (configuration not stated),2.394%
13,CC(C)n1cccc1C(=O)N1CC[C@@H](NC(=O)c2ccccn2)[C@H](O)C1,9.129%
14,Cn1c(CN2CCC(O)CC2)nnc1C1CCCN(C(=O)C2CNC2)C1 (configuration not stated),15.55%
15,O=C(c1ccc(=O)[nH]n1)N1CCCC1CCc1ccccc1 (configuration not stated),-7.859%
16,Cc1noc(C)c1C(=O)N1CCCN(Cc2cscn2)CC1,110.4%
17,CCC(=O)N1CCC(O)(c2ncc(OC)nc2OC)CC1,-0.9107%
18,Cc1nc(C2CCN(C(=O)c3ccn(C)n3)CC2)c2sccn12,109.4%
19,COCCn1cnnc1Cn1ccnc1-c1ccoc1,3.29%
20,c1cc(CNc2ccc(-c3nc(C4CC4)no3)cn2)no1,-4.81%
21,CC(C)CNC(=O)c1ccc2c(=O)n(-c3ccccc3)cnc2c1,11.47%
22,CC(C)c1nc(C(=O)N2CCCC(n3cncn3)C2)c[nH]1 (configuration not stated),7.683%
23,O=C(O)C1(n2ccc(-c3ccco3)n2)CCN(Cc2ccsc2)CC1,105.5%

row,SMILES,Percent Effect
1,CC(=O)N1CCCN(CCn2nc3ccccn3c2=O)CC1,104.1%
2,CC(=O)N1CCC2(CC1)CN(C(C)=O)CC21CCNC1=O (configuration not stated),-37.65%
3,COCC1CN(Cc2ccoc2)Cc2cn(C)nc21 (configuration not stated),2.216%
4,CCOc1ccc(CNC2CCCN(c3cccnn3)C2)cc1OC (configuration not stated),-5.556%
5,CCC(Oc1ccc(N(C)S(C)(=O)=O)cc1)C(=O)NC (configuration not stated),9.37%
6,CS(=O)(=O)N1CCC(C(=O)NC(Cc2ccsc2)c2ccccn2)CC1 (configuration not stated),-12.55%
7,CCCn1cc(C(=O)n2nc(C)cc2C)c(S(=O)(=O)N2CCSCC2)n1,-15.72%
8,COCc1nc2nc(O)c3c(n2n1)NC(=O)CC3c1ccc(SC)cc1 (configuration not stated),-7.854%
9,COc1ccc(F)cc1C(=O)N1C[C@H]2C[C@H](OC)C[C@H]2C1,117.3%
10,CN(C)C(Cn1ccnc1-c1nccn1C)c1ccccc1Cl (configuration not stated),-33.34%
11,CN(C)c1cncc(C2CCN(C(=O)CO)CC2)n1,-8.172%
12,O=C(Cn1nc(-c2ccc(F)cc2)oc1=O)Nc1ccccc1,-16.04%
13,c1csc(CN2CCCN(c3ccc(Cn4ccnc4)cn3)CC2)c1,106.4%
14,CC(C)Cc1cc(C(=O)NCC2CCCN(c3ccccn3)C2)on1 (configuration not stated),8.718%
15,OCCOc1nc(-c2ccccc2Cl)no1,-14.24%
16,O=C(NCCCn1ccnc1)NCC(c1ccco1)N1CCCC1 (configuration not stated),97.42%
17,Cc1ccc(C(=O)NCCCN(C(C)C)S(C)(=O)=O)c(=O)[nH]1,16.76%
18,Cc1cnc(N2CC[C@@H]3O[C@@H](COCc4ccccn4)CC[C@@H]32)nc1.O=C(O)C(F)(F)F.O=C(O)C(F)(F)F,7.451%
19,Cc1ccc(N2CCCN(C(=O)C3CCCO3)CC2)nn1 (configuration not stated),135.1%
20,N#Cc1ccc(F)c(CN2CCCC2Cn2cncn2)c1 (configuration not stated),0.2616%
21,CN1C[C@@H]2CN(C(=O)C3CCOC3)C[C@@H]2C1=O (some centres not stated),0.8988%
